Consider 35 compounds from PubChem BioAssay.

A short description of this assay: viability profiling in RPMI8226 myeloma cells – cell-based, resazurin fluorescence, basal, 24 h, PK04 Diversity Set, profiling panel (AID 1180).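 Note: RPMI8826 multiple myeloma cell line at 5000 cells per well; test concentration not given here.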 The conditions noted are these: higher = more signal.
In turn, `COC(=O)[C@@]1(Cc2ccc(F)cc2)[C@H]2c3cc(C(=O)N(C)C)n(Cc4ccc(O)c(OC)c4)c3C[C@H]2CN1C(=O)c1ccccc1` returned a z-score of -0.997. In turn, `CO[C@H]1O[C@H](CO)[C@@H](OC(=O)Nc2cccc(F)c2)[C@H](OC(=O)Nc2ccccc2-c2ccccc2)[C@H]1OC(=O)Nc1ccccc1-c1ccccc1` returned a z-score of -4.87. The result for `C=C(CCCC)/C(=C/C[C@H](OC(C)=O)c1ccc(OCCO)cc1)c1cc(C(=O)OC)ccc1OC` reads 0.621. The result for `COCCCNC(=O)[C@@]1(Sc2ccc(C)cc2)CC(=O)N(Cc2ccccc2Cl)[C@@H]1c1ccc(CO)cc1I` reads -2.38. The same measure for `COc1cccc(/C=C(\C#N)C(=O)Nc2c(C)n(C)n(-c3ccccc3)c2=O)c1`: 0.191; for `CS(=O)(=O)CCOC(=O)C1=CC(CCCO)=CC(C2CC2)N(Cc2cccc(OC(F)(F)F)c2)C=C1C(=O)OCCS(C)(=O)=O` (stereo not given): 0.329; for `COc1ccc(C#Cc2ccc3c(c2)[C@]2(C(=O)N3)[C@H](C(=O)Nc3nc4ccccc4s3)[C@H]3C(=O)O[C@H](c4ccccc4)[C@H](c4ccccc4)N3[C@@H]2c2ccccc2OCCO)cc1`: 1.5. In turn, `C=C[C@@H](C)[C@@H](OC(=O)Nc1ccc(SC)cc1)c1ccc(OCCO)cc1` showed a z-score of 0.0167. The result for `CC(=O)N1CC(C(O)C2C=CC3C(=O)NC(=O)C3N2Nc2ccc(Cl)cc2Cl)c2ccccc21` (stereo not given) reads -0.94. The result for `CC(C)C[C@@H]1NC(=O)[C@H]2C[C@@H](C(=O)NCCCCCN)[C@@H](c3cccc(OCCO)c3)N2C1=O` reads 0.138; that for `C=C(/C(=C/C[C@@H](OC(C)=O)c1ccc(CO)o1)c1cc(C(=O)OC)ccc1OC)C(C)C`, -0.0967. The same measure for `O=C1OCC=C[C@H]2OC34C=CCN(c5ccc6ccccc6c5)C(=O)[C@H]3N(CCCCCO)C(=O)[C@@H]4[C@@H]12` (stereo not given in full): -0.887; for `COC(=O)[C@@]1(Cc2ccccc2)[C@H]2c3cc(C(=O)N4CCCC4)n(CCSCCO)c3C[C@H]2CN1C(=O)c1ccccc1`: -1.68; for `NC(=O)[C@@H]1[C@H]2C(=O)O[C@H](c3ccccc3)[C@H](c3ccccc3)N2[C@H](c2ccc(OCCO)cc2)[C@@]12C(=O)Nc1ccc(C#CCCO)cc12`: -0.83. On to `[N-]=[N+]=Nc1ccccc1C[C@]1(C(=O)NCc2ccccc2)COC(c2ccc(OCCCO)cc2)=N1`, for which the z-score is -4.83.

Regarding `CN1C(=O)[C@@]2(Cc3ccccc3)N=C(c3ccc(OCCCO)cc3)O[C@H]2c2ccccc21`, the z-score was -1.99. `CCOC(=O)C[C@H]1[C@H](OC(=O)c2ccccc2-c2ccccc2)[C@@H](NC(=O)c2ccc3ccccc3n2)c2cc(OCCCO)ccc2N1C(=O)c1ccccc1`: the z-score is 0.303. The result for `Nc1cc(Br)ccc1C(=O)O` reads 1.29. Compound `C=C(COC)C(=O)CC[C@@H](OC(=O)c1cccnc1)c1ccccc1OCCO` showed a z-score of -3.63.

`CCOC(=O)C1=C[C@@H](c2ccccc2)N(S(=O)(=O)c2ccc(C)cc2)[C@H]1c1ccccc1` came in with a z-score of -0.549.

As for `CC(C)c1ccc(NN2C(C(O)Cc3ccccc3)C=CC3C(=O)N(c4ccccc4)C(=O)C32)cc1` (stereo not given), the z-score is -0.807. The result for `C=CCC(OC(C)=O)[C@@H]1[C@@H](N(Cc2ccc(-c3cccc(C(F)(F)F)c3)o2)C(=O)Cc2ccc(OC)cc2)c2cc(OCCCO)ccc2N1C(=O)Cc1ccc2ccccc2c1` (stereo not given in full) reads -0.224.

Compound `COCCOC(=O)N1C(=O)[C@@]2(c3cc(C#CCNC(N)=O)ccc31)[C@H](c1ccc(O)cc1)N1[C@H](c3ccccc3)[C@H](c3ccccc3)OC(=O)[C@H]1[C@@H]2C(N)=O` yielded a z-score of -0.938. Compound `C=CC1c2cc(O)c(OC)cc2CCN1Cc1ccc([N+](=O)[O-])o1` (stereo not given) registered a z-score of 0.685. The same measure for `CC(=O)n1cc(C(O)C2C=CC3C(=O)N(c4ccccc4)C(=O)C3N2Nc2ccc(C(C)C)cc2)c2ccccc21` (stereo not given): -1.06. As for `CO[C@H]1O[C@H](CO)[C@@H](OC(=O)c2ccc(Br)cc2)[C@@H]2OC(=O)[C@H](Cc3ccccc3)C/C=C/C[C@@H](Cc3ccccc3)C(=O)O[C@@H]12`, the z-score amounted to 0.425. `CN(C)CCCC[C@@H]1NC(=O)[C@@H]2C[C@H](C(=O)O)[C@H](c3cccc(OCCO)c3)N2C1=O` showed a z-score of 0.259.

Take `CCCCCCCCCCC(O)C1C=CC2C(=O)N(c3ccccc3)C(=O)C2N1Nc1ccccc1F` (stereo not given): the z-score is -0.335. `C=CCOC(=O)[C@H]1[C@@H]2C(=O)O[C@@H](c3ccccc3)[C@@H](c3ccccc3)N2[C@@H](c2ccc(OCCOC(=O)[C@H]3C[C@H]4C(=O)N[C@@H](CCCCNC(C)=O)C(=O)N4[C@H]3c3cccc(OCCO)c3)cc2)[C@]12C(=O)Nc1ccc(I)cc12`: the z-score was -0.538. `Cc1ccc(F)cc1S(=O)(=O)N[C@@H]1CCN(Cc2cccc3[nH]ccc23)C1` displayed a z-score of -0.504. `CC(C)C(=C=CC[C@@H](O)c1cccc(OCCO)c1)C[C@@H](O)c1ccccn1`: the z-score was found to be 0.463. The result for `[N-]=[N+]=NCc1ccccc1[C@H]1OC(c2ccc(OCCCO)cc2)=N[C@@]1(Cc1ccccc1)C(=O)NCCN1CCOCC1` reads 0.16; that for `C=CC[C@H](OC(=O)Nc1ccc(SC)cc1)c1ccc(OCCO)cc1`, 0.194; that for `CN(C)C(=O)[C@@]1(Cc2ccccc2)COC(c2ccc(OCCCO)cc2)=N1`, 0.449. The same measure for `NC(=O)[C@H]1[C@@H]2C(=O)O[C@@H](c3ccccc3)[C@@H](c3ccccc3)N2[C@@H](c2ccc(O)cc2)[C@]12C(=O)Nc1ccc(C#CC3=CCCCC3)cc12`: -4.76.
